Where “and” joins values, the source holds several entries; their conditions need not be identical. Equal values may be shown once. The campaign covered roughly 5,500 compounds. About 2,000 (36%) were called active. Not shown: some 18% with an inconclusive outcome. Cut-off read from the data, not from the text of the source: active = normalized growth mostly below about 0.91 (no sharp cut-off); inconclusive = no clear call, values can overlap the other calls; inactive = mostly above about 0.92. Some of the results follow.
Assay: chemical genetic growth profiling, strain panel (AID 1159580);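 note: tested at 20 µM; growth read once vehicle control cultures reached saturation at 30 °C; 1 = growth at the plate median or of vehicle wells; lower values mean less growth of the strain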
Settings: growth OD

Measured: normalized growth

NCCNC(=O)c1ccc(Cl)cc1
inactive: S. cerevisiae deletion strains, locus YAL040C, strain CLN3, stronger effect = lower value 1.07 | S. cerevisiae deletion strains, locus YBR021W, strain FUR4, stronger effect = lower value 0.997 | S. cerevisiae deletion strains, locus YBR229C, strain ROT2, stronger effect = lower value 0.994 | S. cerevisiae deletion strains, locus YCL029C, strain bik1, stronger effect = lower value 0.986 | S. cerevisiae deletion strains, locus YCL061C, strain MRC1 (second series), stronger effect = lower value 0.997 | S. cerevisiae deletion strains, locus YDL035C, strain GPR1, stronger effect = lower value 0.997 | S. cerevisiae deletion strains, locus YDL074C, strain BRE1, stronger effect = lower value 1.05 | S. cerevisiae deletion strains, locus YDL101C, strain DUN1, stronger effect = lower value 0.994 | S. cerevisiae deletion strains, locus YDL134C, strain PPH21, stronger effect = lower value 0.98 | S. cerevisiae deletion strains, locus YDL185W, strain tfp1, stronger effect = lower value 0.984 | S. cerevisiae deletion strains, locus YDL192W, strain arf1, stronger effect = lower value 0.973 | S. cerevisiae deletion strains, locus YDR101C, strain arx1, stronger effect = lower value 1.03 | S. cerevisiae deletion strains, locus YDR150W, strain NUM1, stronger effect = lower value 0.998 and 0.995 | S. cerevisiae deletion strains, locus YDR162C, strain NBP2, stronger effect = lower value 0.984 | S. cerevisiae deletion strains, locus YDR318W, strain mcm21, stronger effect = lower value 0.987 | S. cerevisiae deletion strains, locus YDR363W, strain ESC2, stronger effect = lower value 1.01 | S. cerevisiae deletion strains, locus YDR388W, stronger effect = lower value 0.98 | S. cerevisiae deletion strains, locus YDR502C, strain sam2, stronger effect = lower value 1 | S. cerevisiae deletion strains, locus YEL061C, strain CIN8, stronger effect = lower value 0.99 | S. cerevisiae deletion strains, locus YER002W, strain NOP16, stronger effect = lower value 1.02 | S. cerevisiae deletion strains, locus YER110C, stronger effect = lower value 0.959 | S. cerevisiae deletion strains, locus YER155C, strain BEM2, stronger effect = lower value 0.999 | S. cerevisiae deletion strains, locus YER167W, strain BCK2, stronger effect = lower value 0.99 | S. cerevisiae deletion strains, locus YGL078C, strain dbp3, stronger effect = lower value 0.961 | S. cerevisiae deletion strains, locus YGL086W, strain mad1, stronger effect = lower value 1.01 | S. cerevisiae deletion strains, locus YGL248W, strain PDE1, stronger effect = lower value 0.996 | S. cerevisiae deletion strains, locus YGR078C, strain PAC10, stronger effect = lower value 1.03 and 0.988 | S. cerevisiae deletion strains, locus YGR135W, strain pre9, stronger effect = lower value 0.948 | S. cerevisiae deletion strains, locus YGR252W, strain gcn5, stronger effect = lower value 0.931 | S. cerevisiae deletion strains, locus YHR030C, strain SLT2, stronger effect = lower value 0.987 | S. cerevisiae deletion strains, locus YHR079C, strain IRE1 (second series), stronger effect = lower value 0.991 | S. cerevisiae deletion strains, locus YHR094C, strain hxt1, stronger effect = lower value 0.986 | S. cerevisiae deletion strains, locus YHR129C, strain ARP1, stronger effect = lower value 0.998 | S. cerevisiae deletion strains, locus YHR200W, strain rpn10, stronger effect = lower value 0.983 | S. cerevisiae deletion strains, locus YIL066C, strain RNR3, stronger effect = lower value 0.998 | S. cerevisiae deletion strains, locus YIL073C, strain SPO22, stronger effect = lower value 0.94 | S. cerevisiae deletion strains, locus YIL125W, strain kgd1, stronger effect = lower value 0.988 | S. cerevisiae deletion strains, locus YIR030C, strain dcg1, stronger effect = lower value 0.982 | S. cerevisiae deletion strains, locus YJL095W, strain BCK1, stronger effect = lower value 1.02 | S. cerevisiae deletion strains, locus YJL134W, strain LCB3, stronger effect = lower value 0.991 | S. cerevisiae deletion strains, locus YJL168C, strain set2, stronger effect = lower value 0.984 | S. cerevisiae deletion strains, locus YJL187C, strain SWE1 (second series), stronger effect = lower value 1 | S. cerevisiae deletion strains, locus YJR043C, strain POL32, stronger effect = lower value 1.02 | S. cerevisiae deletion strains, locus YJR075W, strain HOC1, stronger effect = lower value 0.999 | S. cerevisiae deletion strains, locus YKL009W, strain mrt4, stronger effect = lower value 0.969 | S. cerevisiae deletion strains, locus YKL068W, stronger effect = lower value 0.989 | S. cerevisiae deletion strains, locus YKL085W, strain MDH1 (second series), stronger effect = lower value 1 | S. cerevisiae deletion strains, locus YKL085W, strain MDH1, stronger effect = lower value 1 | S. cerevisiae deletion strains, locus YKL190W, strain CNB1, stronger effect = lower value 0.998 | S. cerevisiae deletion strains, locus YKR001C, strain vps1, stronger effect = lower value 0.993 | S. cerevisiae deletion strains, locus YLR039C, strain RIC1, stronger effect = lower value 1.04 | S. cerevisiae deletion strains, locus YLR058C, strain SHM2, stronger effect = lower value 0.988 | S. cerevisiae deletion strains, locus YLR102C, strain apc9, stronger effect = lower value 0.976 | S. cerevisiae deletion strains, locus YLR262C, strain YPT6, stronger effect = lower value 0.996 | S. cerevisiae deletion strains, locus YLR268W, strain sec22, stronger effect = lower value 0.992 | S. cerevisiae deletion strains, locus YLR330W, strain CHS5, stronger effect = lower value 0.999 | S. cerevisiae deletion strains, locus YLR342W, strain FKS1 (second series), stronger effect = lower value 0.984 | S. cerevisiae deletion strains, locus YLR371W, strain rom2, stronger effect = lower value 0.991 | S. cerevisiae deletion strains, locus YLR418C, strain cdc73, stronger effect = lower value 0.975 | S. cerevisiae deletion strains, locus YML016C, strain PPZ1, stronger effect = lower value 0.991 | S. cerevisiae deletion strains, locus YML032C, strain rad52, stronger effect = lower value 0.984 | S. cerevisiae deletion strains, locus YML124C, strain tub3, stronger effect = lower value 0.99 | S. cerevisiae deletion strains, locus YMR078C, strain ctf18, stronger effect = lower value 0.967 | S. cerevisiae deletion strains, locus YMR223W, strain ubp8, stronger effect = lower value 0.958 | S. cerevisiae deletion strains, locus YMR263W, strain SAP30, stronger effect = lower value 1.01 and 0.997 | S. cerevisiae deletion strains, locus YMR307W, strain GAS1, stronger effect = lower value 0.984 and 0.965 | S. cerevisiae deletion strains, locus YNL067W, strain RPL9B, stronger effect = lower value 1.01 | S. cerevisiae deletion strains, locus YNL128W, strain TEP1, stronger effect = lower value 0.984 and 0.991 | S. cerevisiae deletion strains, locus YNL175C, strain NOP13, stronger effect = lower value 0.99 | S. cerevisiae deletion strains, locus YNL197C, strain WHI3, stronger effect = lower value 0.992 | S. cerevisiae deletion strains, locus YNL224C, strain SQS1, stronger effect = lower value 0.999 | S. cerevisiae deletion strains, locus YNL233W, strain BNI4, stronger effect = lower value 1.02 | S. cerevisiae deletion strains, locus YNL250W, strain rad50, stronger effect = lower value 0.942 | S. cerevisiae deletion strains, locus YNL271C, strain bni1, stronger effect = lower value 0.983 | S. cerevisiae deletion strains, locus YNL298W, strain CLA4, stronger effect = lower value 0.96 | S. cerevisiae deletion strains, locus YNL307C, strain MCK1, stronger effect = lower value 0.981 | S. cerevisiae deletion strains, locus YNL322C, strain KRE1, stronger effect = lower value 1.01 | S. cerevisiae deletion strains, locus YNR052C, strain pop2, stronger effect = lower value 0.974 | S. cerevisiae deletion strains, locus YOL006C, strain TOP1, stronger effect = lower value 1.08 | S. cerevisiae deletion strains, locus YOL012C, strain htz1 1.91 | S. cerevisiae deletion strains, locus YOL147C, strain pex11, stronger effect = lower value 0.985 | S. cerevisiae deletion strains, locus YOR061W, strain CKA2, stronger effect = lower value 0.992 | S. cerevisiae deletion strains, locus YOR069W, strain VPS5, stronger effect = lower value 0.984 | S. cerevisiae deletion strains, locus YOR083W, strain WHI5 (second series), stronger effect = lower value 0.99 | S. cerevisiae deletion strains, locus YOR136W, strain idh2, stronger effect = lower value 0.993 | S. cerevisiae deletion strains, locus YOR144C, strain elg1, stronger effect = lower value 0.983 | S. cerevisiae deletion strains, locus YOR184W, strain ser1, stronger effect = lower value 0.968 | S. cerevisiae deletion strains, locus YOR316C, strain cot1, stronger effect = lower value 0.981 | S. cerevisiae deletion strains, locus YPL055C, strain LGE1, stronger effect = lower value 1.01 | S. cerevisiae deletion strains, locus YPL241C, strain CIN2, stronger effect = lower value 0.997 | S. cerevisiae deletion strains, locus YPR119W, strain clb2, stronger effect = lower value 0.977 | S. cerevisiae deletion strains, locus YPR141C, strain kar3, stronger effect = lower value 0.978 | S. cerevisiae deletion strains, locus YPR163C, strain tif3, stronger effect = lower value 0.987 | S. cerevisiae deletion strains, locus YPR167C, strain met16, stronger effect = lower value 0.973 | S. cerevisiae deletion strains, strain wtn01, stronger effect = lower value 0.968 | S. cerevisiae strains, strain wild type, stronger effect = lower value 0.998

From PubChem BioAssay AID1159580 (chemical genetic matrix, 2015)
